High-throughput results as filed in PubChem BioAssay.
In the library only some 12% were active in any assay of this set; here they are far more common.
AMA1 RON2 block = qHTS for Inhibitors of AMA1-RON; Towards Development of Antimalarial Drug Lead: Primary Screen; Plasmodium falciparum AMA1 (3D7) - RON2 peptide interaction; AlphaScreen AMA1-biotinylated RON2 peptide binding; Potency, µM (titrated, usually from 58.2 µM), for inactives: at the highest dose activity change, negative = inhibition, usual class: inhibitors; actives 0.2% (n = 360,000); AID 720542, 2013;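 note: 0% = vehicle wells and -100% = peptide control; nearly all actives have a fitted effect of over 45% in size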
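AMA1 (3D7) with his tag at 25 nM final met compounds first, then biotinylated RON2 peptide at 25 nM; detection used donor plus acceptor beads, 10 µg/mL apiece, read by AlphaScreen after 30 min at room temperature.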
NS1 function inh = qHTS Assay for Inhibitors of Influenza NS1 Protein Function | actives 0.4% (n = 270,000) | Potency, µM (series often up to 46.1 µM), inactives show at the top dose activity, positive = more growth; calls by dose curve; note: actives are rising curves; nearly all actives have a fitted effect of over 50% in size
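Compounds were scored for reversing the slow growth caused by influenza A NS1 in S. cerevisiae, measured by optical density at 600 nm. Assay medium contained 2% galactose at pH 6.0; NS1-free yeast of the same strain were the positive control.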
HCV inh = qHTS Assay for Inhibitors of Hepatitis C Virus (HCV); Huh7.5.1 HCVcc-Cre infection, luciferase reporter, 44 h; Potency, µM (doses to about 41.8 µM), without a hit: at the top dose activity change, negative = inhibition, hits mostly inhibitors; actives 3.4% (n = 340,000); AID 651820, 2012; note: % is set by controls: 0 for no effect and ±100 for the full control effect
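HCVcc-Cre virus at an moi near 0.5 was added right after compound to cells cultured 4 h from seeding (1,000 cells/well). Luciferase activity was determined 44 h later, 15 min after substrate addition at RT.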
Pf growth 96h = Primary qHTS for delayed death inhibitors of the malarial parasite plastid, 96 hour incubation; Potency, µM (series often up to 28.7 µM), for inactives: top-dose activity change, negative = inhibition, usual class: inhibitors; P. falciparum luciferase reporter growth, 96 h; actives 6.9% (n = 320,000); note: % is set by controls: 0 for no effect and ±100 for the full control effect
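Compounds incubated with erythrocytes infected by luciferase-expressing P. falciparum (2% hematocrit, 0.05% parasitemia final) for 96 hours, 37 C in 5% CO2. Growth inhibition scored as decreased luciferase luminescence.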
SARS PLP yeast = qHTS of Yeast-based Assay for SARS-CoV PLP. S. cerevisiae expressing SARS-CoV PLpro, growth rescue. Potency, µM (titrated, usually from 32.9 µM), without a hit: top-dose activity, positive = growth rescue, most hits filed as activators. actives 0.19% (n = 330,000); calls by dose curve; note: 0% is about no effect; nearly all actives have a fitted effect of over 55% in size
Pf growth 48h = Primary qHTS for delayed death inhibitors of the malarial parasite plastid, 48 hour incubation | P. falciparum luciferase growth in erythrocytes, 48 h | Potency, µM (top dose mostly 28.7 µM), inactives show at the top dose activity change, negative = inhibition, hits mostly inhibitors | actives 5.9% (n = 310,000) | AID 504832, 2011; note: % is set by controls: 0 for no effect and ±100 for the full control effect
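Luminescence readout; reporter = integrated firefly luciferase in P. falciparum. RBC culture at 2% hematocrit, 0.1% parasitemia final, 37 C/5% CO2; decreased signal taken as growth inhibition.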
* = called active by the depositor; ? = inconclusive; / = no result given; [ ] = dose if it differs, or a comment. Unless noted, calls come from the whole dose curve; as a rule, active = well fitted curve in the direction sought with a large enough effect; inconclusive = small, poorly fitted or top-dose-only effect, or another doubt; inactive = no such curve, though single readings can be large; an effect the other way counts as inactive or inconclusive. Potency is the fitted concentration of half-maximal effect.

SMILES	AMA1 RON2 block	NS1 function inh	HCV inh	Pf growth 96h	SARS PLP yeast	Pf growth 48h
COc1ccc(NC(=O)C2CCN(S(C)(=O)=O)CC2)cc1	7%	5%	-1%	/	1%	-10%
Cc1ccccc1NC(=O)/C(C#N)=C/c1ccc[nH]1	-18%	-3%	1%	12µM*	23%	1%
Cc1ccc(S(=O)(=O)N2CCN(C(=O)CC(C)n3cncn3)CC2)cc1 (stereo not given)	6%	27%	9%	-1%	0%	-3%
O=C(Nc1cccc(F)c1)c1cc(S(=O)(=O)N2CCOCC2)cs1	-6%	2%	-25%	-8%	0%	0%
CCCc1nc(SCC(=O)Nc2cc(C)on2)c2ccccc2n1	-13%	-39%	?	2.1µM*	4%	-23%
CC(=O)C1=C(C)NC(SCC(=O)c2ccc(Cl)cc2)=C(C#N)C1c1ccco1 (stereo not given)	39%	-55%	?	?	?	?
O=C(CSc1ccc2nnc(-c3ccccn3)n2n1)Nc1ccc2c(c1)OCO2	?	-4%	-3%	1.9µM*	6%	3.7µM*
COc1ccc(OC)c(CN2CCN(C(=O)CN3C(=O)NC4(CCCC4)C3=O)CC2)c1	-13%	/	?	20%	-1%	-11%
O=S(=O)(NCC(c1ccco1)N1CCCCC1)c1cccc(C(F)(F)F)c1 (stereo not given)	-3%	/	?	7.4µM*	1%	?
CSc1nnc(-c2cc3c(s2)-c2ccccc2CC3)o1	201%	3%	2.5µM*	85%	-6%	80%
CS(=O)(=O)N1CCC(Oc2cccc(C(=O)NCCCC3CCCC3)c2)CC1	-15%	/	?	/	/	/
CC(=O)C1=CCC(c2ccccc2)N(S(=O)(=O)c2ccc(Cl)cc2)C1 (stereo not given)	15%	/	/	/	/	/
Cc1cc(-c2nnc(SCC(=O)Nc3ccc(Br)cc3F)n2N)n[nH]1	17%	-7%	8%	?	-2%	-14%
CC(C)c1ccc(NC(=O)CCN2C(=O)[C@@H]3Cc4ccccc4CN3C2=O)cc1	7%	12%	2%	?	2%	?
CC(C)(C)C(=O)N1CCN(c2ccc(NC(=O)c3ccc([N+](=O)[O-])o3)cc2)CC1	-16%	5%	?	7.4µM*	1%	?
Cc1ccc(S(=O)(=O)Nc2cc(Cl)c(O)c3ncccc23)cc1	-48%	-149%	?	-5%	?	7.4µM*
Cc1noc(C)c1CSc1nc2ccccc2c(=O)n1-c1ccccc1	10%	-32%	4µM*	-21%	-7%	/
CCC(C(=O)NC1CCCC1)N(C(=O)Cn1nnc(-c2ccc(C)o2)n1)C(C)(C)C (stereo not given)	-1%	-1%	5%	2.3µM*	5%	?
O=C(c1ccc(Br)o1)N1CCC(c2nc3ccccc3[nH]2)CC1	-3%	/	8%	?	-8%	?
CC1(C(=O)Nc2ccccc2F)CCN1C(=O)Cc1cc(F)ccc1F (stereo not given)	13%	/	/	/	/	/
COc1cc(OC)c(C(=O)OC(C)C(=O)Nc2cccc(C(F)(F)F)c2)cc1OC (stereo not given)	-19%[2.32 µM]	8%	?	9.3µM*	17%	?
CC1CCN(C(=O)CSc2nnc(-c3cc4ccccc4cc3O)n2Cc2ccco2)CC1	19%	1%	?	3%[5.75 µM]	-6%	12µM*
Cc1cc(C(=O)NNC(=S)NC2CCCCC2)cs1	110%	22%	?	5%	3%	74%
CC(Nc1ccc(Cl)cc1)c1cc(Cl)ccc1O (stereo not given)	2%	-16%	3%	13%	-61%	9.3µM*
COc1ccc2c(-c3ccccc3)cc(N3CCOCC3)nc2c1	61%	-49%	13µM*	/	-2%	?
SMILES	AMA1 RON2 block	NS1 function inh	HCV inh	Pf growth 96h	SARS PLP yeast	Pf growth 48h
Cc1nnc(NC(=O)c2ccc(S(=O)(=O)N3CCCCC3)cc2)s1	-3%	/	2%	/	3%	/
CCN1CCN(c2cc(N3CCc4ccccc4C3)c(F)cc2[N+](=O)[O-])CC1	?	-5%	4.5µM*	62%	-13%	?
CCCNC(=O)c1ccc2c(=O)c(O)c(-c3ccc(C)cc3)[nH]c2c1	100%	-33%	-20%[8.37 µM]	?	?	?
O=C(N/N=C/c1cc([N+](=O)[O-])ccc1N1CCNCC1)c1ccc([N+](=O)[O-])cc1	23%	1%	?	4.1µM*	5%	?
Cc1cc(NC(=O)COC(=O)c2cccc(S(=O)(=O)N3CCOCC3)c2)no1	-5%	-6%	14%	15%	-1%	9%
Cc1nc2c(sc(=S)n2Cc2ccco2)c(=O)n1CC(=O)Nc1cc(F)ccc1F	-3%	0%	13µM*	?	13%	-25%
O=C(O)C(Oc1nc(=S)[nH]c(=S)[nH]1)(c1ccc(Cl)cc1)c1ccc(Cl)cc1	/	-3%	/	/	/	/
CN1CC(c2ccccc2)C2(SC(=S)N(Cc3ccco3)C2=O)C12C(=O)Nc1ccccc12 (stereo not given)	-24%	-1%	7.1µM*	/	-32%	12µM*
CCC(Cc1c(I)cc(I)c(O)c1I)C(=O)O (stereo not given)	/	/	/	4%	/	-16%
Cc1ccccc1-n1c(SCC(=O)Nc2ccc3c(c2)OCO3)nnc1-c1ccccn1	-4%	5%	22µM*	29%	-6%	?
CC(=O)Nc1ccc(SC[C@H](Cc2ccccc2)N2CCN(CCc3ccccc3)CCC2=O)cc1	-7%	-2%	-10%	2.9µM*	1%	8.3µM*
CCC(NC(=O)c1cc(COc2c(F)cccc2F)on1)c1ccncc1 (stereo not given)	-11%	2%	/	-8%	1%	12%
Cc1ccc(C2(CCNC(C)c3cccs3)CCOC(C(C)C)C2)cc1 (stereo not given)	1%	-1%	?	?	0%	?
Nc1nonc1-n1nnc(C(=O)N/N=C/c2cc(Br)cs2)c1-c1ccccc1	37%	4%	-11%	-29%	-1%	?
CCOc1cc(/C=C2\N=C(C)OC2=O)cc(Cl)c1OCC(=O)OC	-4%	/	6%	/	/	/
Cc1ccc(N(CC(=O)NCCc2ccccc2)C(=O)CCC(=O)Nc2cc(C)ccn2)cc1	1%	-9%	7%	7%	-4%	-4%
O=S(=O)(c1ccc(-c2nnc(SCc3nnc(-c4ccccc4)o3)o2)cc1)N1CCCC1	25%	8%	?	88%	-3%	?
